Shiga toxin inh: inhibitors of Shiga toxin in Vero cells | hit rate 9.2% among 290,000 | inhibition, % at 38.7 µM | Vero cells, Shiga toxin protein synthesis inhibition reporter | AID 2315; in the data active = inhibition mostly above about 28%, no sharp cut-off; inactive = mostly below about 43%
CHX counter: counter-screen hit for Shiga toxin inhibitors, cycloheximide | cell reporter, cycloheximide protein synthesis inhibition counterscreen | max response, % | hit rate 12% among 300,000; in the data active = max response mostly above about 13%, no sharp cut-off; inactive = mostly below about 14%; note: read at 38.3 µM for the half of the compounds with a filed dose
FMDV antiviral: antivirals against foot and mouth disease virus; FMDV antiviral cell-based qHTS; Potency, µM (top dose mostly 57.9 µM), usual class: inhibitors; hit rate 1.2% among 410,000; AID 1159524; calls by dose curve; tested in HEK293T cells; note: read-out not given here; nearly all actives have a fitted effect of over 45% in size
Sm TGR inh: inhibitors of Schistosoma mansoni thioredoxin glutathione reductase | Q962Y6 | purified TGR, DTNB reduction, TNB absorbance 405 nm | Potency, µM (doses to about 114 µM), hits mostly inhibitors | hit rate 3% among 360,000; active = well fitted inhibition curve with a large enough effect; inconclusive = small, poorly fitted or top-dose-only effect; inactive = no such curve, though single readings can be large or run the other way; note: nearly all actives have a fitted effect of over 60% in size
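First, TGR (20 nM dispensed) and NADPH were mixed with compound. Second, a 15 min room-temperature incubation followed. Third, further NADPH and then DTNB were added to start the reaction. Finally, TNB absorbance was monitored kinetically.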
Large screens that a line does not name were inactive. In the library only some 12% were active in any assay of this set; here they are far more common.

COCCNC(=O)/C(C#N)=C/c1cc(C)n(-c2ccc(C)cc2)c1C	Shiga toxin inh 63, CHX counter 49
C[C@@H](C(=O)NCCc1ccccc1F)N1C(=O)N2CCc3c([nH]c4ccccc34)[C@@]2(C)C1=O	Shiga toxin inh 30, CHX counter 23
O=C(O)CSC1CC(=O)N(c2cccc(Cl)c2)C1=O (stereo not given)	Sm TGR inh inconclusive
O=c1ccc2ccccc2c2ccccc12	FMDV antiviral 13µM (no result: Shiga toxin inh, CHX counter, Sm TGR inh)
CCOC(=O)c1c(C)sc(-c2c(-c3ccc(OC)c(F)c3)[nH]c3c2c(=O)[nH]c(=O)n3C)c1O	none (no result: Shiga toxin inh, CHX counter)
Cc1nc(NC(=O)c2ccccc2)sc1-c1csc(Nc2ccc(Cl)cc2)n1	none (no result: FMDV antiviral)
CN1CCN(c2ccccc2NC(=S)NC(=O)c2cc3ccccc3o2)CC1	none
COc1ccccc1NC(=O)CN1C(=O)CC(c2ccc(C)c(C)c2)=Nc2ccccc21	none (no result: Shiga toxin inh, CHX counter)
COC(=O)c1ccc([C@@H]2Nc3c(cccc3C(F)(F)F)[C@@H]3C=CC[C@@H]32)cc1	none (no result: Shiga toxin inh, CHX counter)
CC(=O)Nc1ccc(-n2c(CCC(=O)O)ccc2-c2ccc(C)cc2)cc1	Sm TGR inh 14µM (no result: Shiga toxin inh, CHX counter)
C/C(=N\OCC(=O)NCC(F)(F)F)c1cc2ccccc2o1	Shiga toxin inh 71, CHX counter 53
Cc1ccc(OC(=O)c2sc3ncn(C)c(=O)c3c2C)cc1	Shiga toxin inh 142, CHX counter 41
CCOC(=O)C1CCN(C(=O)CNC(=O)c2nn(-c3ccc(OC)c(Cl)c3)c(=O)c3ccccc23)CC1	CHX counter 24.7
C=CCSc1nnc2c(n1)OC=Nc1ccc(Br)cc1-2	Sm TGR inh 7.9µM
CC(=O)c1sc2nsc(SCCN3CCCC3)c2c1N	CHX counter 20
CN1C(C(=O)NCc2ccccc2)CC2Cn3c(nc4ccccc43)C21 (stereo not given)	none
Cc1c(C(=O)N(Cc2ccc(N(C)C)cc2)CC2CCCO2)oc2ccc(Cl)cc12 (stereo not given)	none (no result: Shiga toxin inh, CHX counter)
CC(C)(C)C(=O)Nc1nnc(SCc2ccc(F)cc2)s1	CHX counter 22
Cc1cc(O)c2c(c1O)C(=O)C(O)=C(O)C2=O	none (no result: Shiga toxin inh, CHX counter, Sm TGR inh)
COc1cc(N=Nc2cccc(S(N)(=O)=O)c2)c2ccccc2c1N	FMDV antiviral inconclusive, Sm TGR inh 56µM
N#Cc1ccccc1Cn1cc(/C=C/[N+](=O)[O-])c2ccccc21	FMDV antiviral 14µM
O=C(Nc1nnc(C2CCCO2)s1)c1ccc(Br)cc1 (stereo not given)	CHX counter 20
COc1ccc(-c2cn3nc(N4CCC(C(=O)Nc5ccc(C)cc5)CC4)sc3n2)cc1	none (no result: Shiga toxin inh, CHX counter)
CCc1ccc(NC(=S)N2CCCCCCC2)cc1	Shiga toxin inh 68, CHX counter 56
COc1ccc(OC)c(NS(=O)(=O)c2ccc(N3CCCCS3(=O)=O)cc2)c1	none (no result: Shiga toxin inh, CHX counter)
O=C(Nc1nc2ccccc2[nH]1)c1cccc([N+](=O)[O-])c1	Shiga toxin inh 58.5, CHX counter 46.6
CN(C)c1cccc(C(=O)OCC(=O)Nc2ccccc2-c2ccccc2)c1	FMDV antiviral inconclusive
COc1cc(C(=O)NCCCc2nc3ccccc3n2CC(C)C)cc(OC)c1OC	none (no result: Shiga toxin inh, CHX counter)
NC(=O)c1ccc(-n2c(CCC(=O)O)ccc2-c2cccs2)cc1	Sm TGR inh 2µM
CN(C)c1cccc(C(=O)NCc2ccccc2)c1	none
CC(Cl)C(=O)NN=C(c1ccccc1)c1ccccc1 (stereo not given)	CHX counter 16 (no result: Sm TGR inh)
O=C(CCN1C(=O)C2C3CCC(C3)C2C1=O)Nc1ccc(Br)cc1 (stereo not given)	CHX counter 12
Cc1nc2ccc(NC(=O)c3ccc([N+](=O)[O-])cc3)cc2[nH]1	CHX counter 13.7
CCCCN(CC)CCNC(=O)c1cc2c(=O)oc3ccc(C)cc3c2s1	none (no result: Shiga toxin inh, CHX counter)
CC(Cc1ccccc1)N1C(=O)c2ccccc2C1=O (stereo not given)	Shiga toxin inh 49, CHX counter 22
CC(=O)c1cnc(Nc2cccc(Cl)c2Cl)s1	Shiga toxin inh 81, CHX counter 37 (no result: Sm TGR inh)
COCCSc1nnc(NC(=O)C(C)(C)C)s1	Shiga toxin inh 111, CHX counter 59
CN(C)c1cccc(C(=O)OCC(=O)Nc2ccccc2Cl)c1	Shiga toxin inh 42
O=C(O)CCc1ccc(-c2cccs2)n1NC(=O)c1ccc(Cl)cc1Cl	none
Cc1ccccc1C(=O)NC(=S)NCCC1=CCCCC1	Sm TGR inh 5µM
CCOP(=O)(OCC)/C(C#N)=C/c1ccoc1	Sm TGR inh 45µM
O=C(Nc1ccc(F)cc1F)c1cc(CN2CCOCC2)on1	none (no result: Shiga toxin inh, CHX counter)
O=C(NC1CC(=O)N(c2ccc(F)cc2)C1)c1ccc(S(=O)(=O)N2CCOCC2)cc1 (stereo not given)	none (no result: Shiga toxin inh, CHX counter)
CC(C)(Cc1c[nH]c2ccccc12)NCC(O)COc1ccccc1C#N (stereo not given)	none (no result: Sm TGR inh)
CC(C)(C)C(CCl)C(=O)NN=C(c1ccccc1)c1ccccc1 (stereo not given)	none (no result: Shiga toxin inh, CHX counter)
CCOc1ccc(CCNC(=O)Cn2nc(-c3ccc(C)cc3)ccc2=O)cc1OCC	none (no result: Shiga toxin inh, CHX counter)
COc1cc(CNC(=O)c2cnn(-c3ncc4c(n3)-c3ccccc3CC4)c2C)cc(OC)c1OC	none (no result: Shiga toxin inh, CHX counter, Sm TGR inh)
Cc1nc2ccc(NC(=O)c3ccco3)cc2s1	Shiga toxin inh 104, CHX counter 34
CSc1ccc(CNC(=O)Cc2ccc(NC(=O)C3=C(C)OCCS3)cc2)cc1	Shiga toxin inh 55, CHX counter 24
Cc1c(C)c2ccc(OCC(=O)Nc3cccnc3)c(C)c2oc1=O	CHX counter 26
Cc1cc(Cl)ccc1OCC(=O)Nc1cccnc1	Shiga toxin inh 61, CHX counter 38
COc1cc(-c2noc(CCC(=O)Nc3cc(C)ccc3C)n2)cc(OC)c1OC	none (no result: Shiga toxin inh, CHX counter)
CCc1cccc(C)c1NC(=O)CN1CCCN(Cc2ccccc2Cl)S1(=O)=O	none (no result: Shiga toxin inh, CHX counter)
C=CCN1C(=O)NC(=O)/C(=C/c2cnc(SC)nc2)C1=O	Sm TGR inh inconclusive
CN(C)CCCN(Cc1cc2cc3c(cc2[nH]c1=O)OCO3)C(=S)Nc1cccc(Cl)c1	none (no result: Sm TGR inh)
CC(=O)Nc1nc2ccc(NC(=O)c3ccco3)cc2s1	Shiga toxin inh 55, CHX counter 45
O=C(O)Cn1cc(/C=C/[N+](=O)[O-])c2ccccc21	Sm TGR inh inconclusive
CC(C)N(C1=N/C(=C\c2ccco2)C(=O)N1c1ccccc1)C(C)C	Sm TGR inh 40µM
CCCc1cc(C(=O)Nc2ccc(F)cc2F)no1	Shiga toxin inh 74.4, CHX counter 58.3
CN1CCN(C(=S)Nc2ccc(Cl)cc2)CC1	none
CCOC(=O)c1ccccc1N/C=C/C(=O)c1cccs1	Shiga toxin inh 156, CHX counter 74
Cc1ccc(CNC(=O)c2cn(C3CCCC3)c(=O)c3c2c2ccccc2n3C)o1	Sm TGR inh 8.91µM (no result: FMDV antiviral)
COc1ccc2cc(CNCc3ccccc3Cl)c(N3CCCC(CO)C3)nc2c1 (stereo not given)	none (no result: Shiga toxin inh, CHX counter, Sm TGR inh)
CCN(CC)CC(=O)NN=C(c1ccccc1)c1ccccc1	none
Cc1cc(C)n(-c2nc(C(=O)O)cs2)n1	none

Screening data: PubChem, National Center for Advancing Translational Sciences (NCATS)
